# Assay outcomes: PubChem BioAssay, National Center for Advancing Translational Sciences (NCATS)
# TDP1 inh: qHTS Assay for Inhibitors of Tyrosyl-DNA Phosphodiesterase (TDP1). Potency, µM (series often up to 130 µM), for the others: top-dose activity change, negative = inhibition, hits mostly inhibitors. recombinant TDP1, AlphaScreen DNA substrate cleavage. hit rate 0.28% among 350,000. Tyrosyl-DNA phosphodiesterase 1 (Homo sapiens), Q9NUW8; further: potency means the concentration at half of the fitted maximal effect; on the % scale 0 is the no-effect control and ±100 the full control effect; nearly all actives have a fitted effect of over 40% in size
# Target sequence (Q9NUW8 whole entry, looked up): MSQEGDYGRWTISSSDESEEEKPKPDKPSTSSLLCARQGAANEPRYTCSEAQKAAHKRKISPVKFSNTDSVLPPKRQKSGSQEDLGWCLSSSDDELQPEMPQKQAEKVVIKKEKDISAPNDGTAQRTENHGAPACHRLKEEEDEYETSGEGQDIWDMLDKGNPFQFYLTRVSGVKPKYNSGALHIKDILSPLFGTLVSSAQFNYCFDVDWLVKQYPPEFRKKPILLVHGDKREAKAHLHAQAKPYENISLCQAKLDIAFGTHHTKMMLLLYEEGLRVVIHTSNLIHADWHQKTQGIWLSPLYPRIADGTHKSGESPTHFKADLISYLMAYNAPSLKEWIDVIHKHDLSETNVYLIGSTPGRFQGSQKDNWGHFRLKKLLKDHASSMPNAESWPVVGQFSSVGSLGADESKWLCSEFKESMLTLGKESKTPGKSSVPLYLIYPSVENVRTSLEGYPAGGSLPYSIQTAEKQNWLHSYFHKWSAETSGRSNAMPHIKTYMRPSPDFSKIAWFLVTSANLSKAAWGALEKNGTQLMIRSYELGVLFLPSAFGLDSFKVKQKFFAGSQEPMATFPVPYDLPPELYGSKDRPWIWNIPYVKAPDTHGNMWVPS
#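 E. coli-derived human Tdp1, 1 nM final. Cpd preinc 15 min RT; substrate 15 nM final, 5 min RT; AS bead mix 10 ug/ml final, 10 min RT. Signal loss = tyrosine-FITC cleavage. No-enzyme wells = max signal.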
# HepG2 tox: qHTS for Inhibitors of TGF-b: Cytotox Counterscreen; AID 588856, 2011; hit rate 0.76% among 410,000; HepG2 CAGA-GFP viability, ATP luminescence, 18 h; Potency, µM (top dose mostly 46.1 µM), for the others: top-dose activity change, negative = cytotoxicity, actives largely listed as cytotoxic; further: potency means the concentration at half of the fitted maximal effect
#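 CellTiter-Glo luminescence gave cytotoxicity after 18 hours at 37 degrees C. The cells were HepG2 CAGA-GFP in 1% FBS DMEM, stimulated with 500 pg/mL TGF-beta after compound addition. %Activity was normalised to no-cell wells (complete cell-killing) and DMSO (no toxicity), and curves were fitted and classified.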
# IL1B secr inh: qHTS for Inhibitors of Inflammasome Signaling: IL-1-beta AlphaLISA Primary Screen; THP-1 LPS/ATP IL-1B secretion, AlphaLISA, 16 h; hits give low values; activity change, % at 57.5 µM; hit rate 4.7% among 360,000; in the data active means activity change below about -50%; inconclusive means mostly about -30% to -49%; further: on the % scale 0 is the no-effect control and ±100 the full control effect
#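 Secreted IL-1B measured by AlphaLISA bead assay after 16 h compound exposure of THP-1 cells; compounds (final up to 57.5 uM) added 1 h before LPS (250 ng/mL) and ATP (1.25 mM) stimulation; lower signal means less secretion.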
# TDP1 cell noCPT: qHTS for Inhibitors of human tyrosyl-DNA phosphodiesterase 1 (TDP1): qHTS in cells in absence of CPT; DT40 Tdp1-/- hTDP1 cells, no CPT, ATP luminescence, 48 h; Potency, µM (top dose mostly 46.2 µM), for inactives: top-dose activity change, negative = growth inhibition, usual class: inhibitors; hit rate 15% among 420,000; AID 686978, 2013; further: potency means the concentration at half of the fitted maximal effect; on the % scale 0 is the no-effect control and ±100 the full control effect; nearly all actives have a fitted effect of over 55% in size
#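 Seeded 400 DT40-hTDP1 cells/well (vehicle DMSO, no 20 nM CPT); pinned compounds; ≥48 hr at 37 °C; CellTiter-Glo luminescence as viability measure.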
# TGFb inhibitor: qHTS for Inhibitors of TGF-b; HepG2 CAGA-GFP TGF-b/SMAD3 reporter, GFP fluorescence, 18 h; TGF-beta stimulated, 500 pg/mL final; Potency, µM (titrated, usually from 46.1 µM), for inactives: top-dose activity, negative = inhibition, most hits filed as inhibitors; hit rate 1.2% among 410,000; further: potency means the concentration at half of the fitted maximal effect; on the % scale 0 is the no-effect control and ±100 the full control effect; nearly all actives have a fitted effect of over 65% in size
#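 Inhibition was scored as loss of TGF-beta-induced (500 pg/mL final, 18 hours, 37 degrees C) GFP in HEPG2 cells carrying a CAGA-GFP reporter, in DMEM with 1% FBS. Well GFP was summed per cell; Activity was normalised to unstimulated and stimulated DMSO wells, then concentration-response fitting.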
# TDP1 cell CPT: qHTS for Inhibitors of human tyrosyl-DNA phosphodiesterase 1 (TDP1): qHTS in cells in presence of CPT; chicken DT40 Tdp1-/-;hTDP1 cells + 20 nM CPT, ATP luminescence, 48 h; Potency, µM (top dose mostly 46.2 µM), without a hit: at the highest dose activity change, negative = growth inhibition, actives largely listed as inhibitors; hit rate 12% among 420,000; further: potency means the concentration at half of the fitted maximal effect; on the % scale 0 is the no-effect control and ±100 the full control effect; nearly all actives have a fitted effect of over 55% in size
#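 Chicken DT40 Tdp1-/- cells stably complemented with human TDP1 were seeded at 400 cells/well in medium containing 20 nM camptothecin, exposed to pin-transferred compounds, and grown at 37 °C for at least 48 hr. Viability was read as ATP luminescence.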
# The depositor's hits bear a star; ? = inconclusive; . = not tested or not shown; [ ] = dose if it differs, or a comment. The list is not random: actives were taken first. Their share in the collection is about 19%. Unless noted, the call rests on the fitted dose curve; in most records, active means well fitted curve in the direction sought with a large enough effect; inconclusive means small, poorly fitted or top-dose-only effect, or another doubt; inactive means no such curve, though single readings can be large; an effect the other way counts as inactive or inconclusive.
SMILES,TDP1 inh,HepG2 tox,IL1B secr inh,TDP1 cell noCPT,TGFb inhibitor,TDP1 cell CPT
CC(C)NC[C@H](O)c1ccc(N)c(C#N)c1,14%[56.1 µM],.,.,-20%,.,1%
CCOC(=O)c1ccc(N2C(=O)c3n[nH]c(-c4cccs4)c3C2c2ccc(Cl)cc2Cl)cc1 (stereo not drawn),9%,-112%,.,18µM*,4.5µM*,?
Cc1cccc(N2C(=O)CSC23C(=O)N(CC(=O)Nc2cccc(Cl)c2)c2ccccc23)c1 (stereo not drawn),6%,-8%,.,16µM*,-24%,23µM*
COc1ccc(S(=O)(=O)N2Cc3ccccc3-n3nncc3C2)cc1,.,7%,33,15µM*,2%,16µM*
O=S(=O)(c1cc(Cl)cc(Cl)c1)N1Cc2cc(-c3ccccc3)ccc2-n2nncc2C1,.,-15%,10,?,4%,?
Cc1cc(I)ccc1Nc1c(C(=O)NOCC2CC2)cc(F)c(F)c1F,16%,.,.,.,.,.
CCOC(C[n+]1c(-c2ccccc2)cc(C)cc1-c1ccccc1)OCC,0%,-33%,4,0.52µM*,7%,1.6µM*
CCOC(=O)c1ccc(N=C(c2ccccc2)c2c(O)n(C)c(=O)n(C)c2=O)cc1,-5%,-2%,.,7.3µM*,-7%,2.9µM*
Oc1cccc(Cl)c1Cl,3%,.,.,.,.,.
CC(C)CN1CCCC2(CCN(C(=O)Oc3ccccc3)CC2)C1,.,.,.,-14%,.,4%
CCOC(=O)[C@]12Cc3cc(OC)ccc3[C@H]1N(Cc1ccccc1)C(=O)c1cc(F)c(F)cc12,.,-8%,-21,?,?,?
CC(=O)c1ccc2c(c1)N(CCCN(C)C)c1ccccc1S2,6%[21 µM],-23%,0,8.1µM*,32%,?
COc1ccc(-c2cc(=Nc3ccccc3)c3cc(C)ccc3o2)cc1,0%,-22%,-6,?,?,?
CCc1ccc(-n2nc(C)c3c2NC(=O)CSC3c2ccccc2C)cc1 (stereo not drawn),3%,-17%,.,18µM*,?,?
CC(=O)N1CC2CC(C1)c1cccc(=O)n1C2 (stereo not drawn),12%[56.1 µM],.,.,-2%,.,14%
O=C(CCl)Nc1nccs1,6%,11µM*,-62*,5.8µM*,11µM*,2.6µM*
O=C(O)Cc1cccnc1C(=O)O,11%,.,.,-9%,.,1%
COc1ccc(NC(=O)CN2CC=C(c3ccccc3)CC2)cc1S(=O)(=O)N1CCOCC1,1%,-23%,-13,?,0%,0%
COc1ccccc1OCCCn1cc(C(C)=O)c2ccccc21,2%,-6%,21,18µM*,-16%,?
CCOc1ccc2nc(N=Nc3c(O)[nH]c(=O)[nH]c3=O)sc2c1,40µM*,1%,6,11%,0%,-13%
CC(=O)NNc1ccccc1,10%,.,.,.,.,.
COc1ccccc1NC(=O)Cn1c(=O)oc2cc(S(=O)(=O)N3CCCC3)ccc21,.,0%,38,?,15%,-7%
COc1cc2c(cc1OC)[C@H]1C(=O)c3ccc4c(c3O[C@H]1CO2)C[C@@H](C(C)(C)O)O4,1%,-6%,19,12µM*,?,15µM*
CCN(c1ccccc1)S(=O)(=O)c1ccc(C(=O)NC2CCCCC2)cc1,.,0%,24,16µM*,0%,?
COc1ccc(CNC(=O)C2CCN(C(=O)c3cnn(-c4ccccc4)c3-n3cccc3)CC2)cc1,3%,-10%,.,6.5µM*,?,16µM*
SMILES,TDP1 inh,HepG2 tox,IL1B secr inh,TDP1 cell noCPT,TGFb inhibitor,TDP1 cell CPT
Cc1ccc2c(c1)C1CN(C)CCC1N2C(=O)c1ccccc1NS(=O)(=O)c1cccc(C(F)(F)F)c1 (stereo not drawn),5%,-10%,-5,13µM*,0%,?
C=C(C)C#N,18%,.,.,.,.,.
CCn1c(O)c(N=Nc2cccc(S(=O)(=O)N3CCOCC3)c2)c(=O)n(CC)c1=S,-1%,4%,?,-14%,1%,-10%
CN(C)[C@@H]1C(=O)C(C(N)=O)=C(O)[C@@]2(O)C(=O)C3=C(O)c4c(O)cccc4[C@@](C)(O)C3C[C@@H]12 (stereo partly drawn),.,-25%,-9,8.2µM*,1%,18µM*
CCC(=O)Nc1ccc(C(=O)OCc2ccccc2Cl)cc1,-3%,-7%,1,?,8%,?
CN(C)c1ccc(/C=C/c2cc[n+](C)c3ccccc23)cc1,0%,-70%,-102*,0.23µM*,7.1µM*,0.41µM*
C=CCN(CC(=O)c1sc(C(=O)OCC)nc1C)c1cccc(Br)c1,.,-2%,26,?,-8%,?
O=C1NC(=O)C(=Cc2ccccc2OCCOc2ccc([N+](=O)[O-])cc2)C(=O)N1,3%,-18%,?,?,-3%,?
CCN1C[C@]2(C)CC[C@H](OC)[C@]34C5C[C@@H]6CC[C@@](O)(C5C(=O)O6)C(C13)[C@@H](OC(=O)c1ccccc1)C24,1%,.,.,-14%[9.04 µM],.,3%[9.04 µM]
C[C@H](N)C(=O)c1ccccc1,.,.,.,-14%,.,-10%
O=c1[nH]cc(F)c(=O)[nH]1,-4%,-5%,19,16µM*,17%,18µM*
CN1CCN(c2ncnc3nc[nH]c23)CC1,6%,-15%,-2,15%,-2%,-2%
COc1ccc(NC(=O)c2ccccc2SCc2ccccc2)cc1,.,-13%,?,4.6µM*,-7%,5.2µM*
COc1ccc(-[n+]2c(-c3ccccc3)cc(-c3ccccc3)cc2-c2ccccc2)cc1,.,-36%,-76*,0.26µM*,?,0.41µM*
CNC[C@H](O)c1ccc(O)cc1,12%[21 µM],.,.,.,.,.
Cc1ccccc1-n1nc(C)c2c1NC(=O)CSC2c1ccccc1C(F)(F)F (stereo not drawn),-3%,-39%,.,?,?,26µM*
Cc1ccc(NC(=O)C2CCN(C(=O)c3cnn(-c4ccccc4)c3-n3cccc3)CC2)cc1Cl,5%,-27%,.,13µM*,14µM*,?
